The source of these data is the supplement of paper PMC13380429.

Assay [1] relates to Vero E6 infected with SARS-CoV-2. Put plainly: morphology score (similarity to uninfected cells); higher = more like uninfected cells. The note with it: 24 h.
Assay [2] shares this test system. Put plainly: SARS-CoV-2 infection rate relative to infected DMSO; higher = more infection, active = 60 or less. The note with it: 24 h.

Consider `Cc1c(N)c(=O)n(-c2ccccc2)n1C` [ampyrone] (10 µM), for which the morphology score in assay [1] was -0.0355. Moreover, the SARS-CoV-2 infection rate in assay [2] was 113% (inactive).
In the same order, the values of `C/C=C(/C)C(=O)O[C@H]1C(C)=C[C@]23C(=O)[C@@H](C=C(CO)[C@@H](O)[C@]12O)[C@H]1[C@@H](C[C@H]3C)C1(C)C` [ingenol-mebutate] (0.833333 µM) are -0.298 and 95% (inactive).
For `CC(=O)O/N=C1\C(=O)N(Cc2cc(Cl)ccc2Cl)c2ccc(Cl)cc21` (10 µM), in that order: 0.395 and 76% (inactive).
For the compound `C[C@]12CCC(=O)C=C1CC[C@@H]1[C@@H]2[C@@H](O)C[C@@]2(C)[C@H]1CC[C@]2(O)C(=O)CO` [hydrocortisone] (10 µM), the morphology score in assay [1] was -0.144. Further, the SARS-CoV-2 infection rate in assay [2] was 122% (inactive).
Turning to `Cc1cc(C)c(/C=C2\C(=O)Nc3ccccc32)[nH]1` [semaxanib] (10 µM), the morphology score in assay [1] worked out at 0.208. Further, the SARS-CoV-2 infection rate in assay [2] was 96% (inactive).
For `O=C(Cc1ccc(-c2ccccc2)cc1)Nc1ccccn1` [difenpiramide] (10 µM), in that order: 0.431 and 62% (inactive).
For `O=C(/C=C/N1C[C@H]2C[C@@H]1CN2c1ccccn1)c1ccccc1O` (10 µM), in that order: -0.0425 and 116% (inactive).
Turning to `CN1CCN(S(=O)(=O)c2ccc(-c3cnc(N)c(C(=O)Nc4cccnc4)n3)cc2)CC1` (0.833333 µM), the morphology score in assay [1] was 0.224. Besides, in assay [2], the SARS-CoV-2 infection rate is 99% (inactive).
In the same order, the values of `CC(O)Cn1cnc2c1c(=O)n(C)c(=O)n2C` (stereo unspecified) [Proxyphylline] (10 µM) are 0.074 and 97% (inactive).
`Cc1cc(C)c(CNC(=O)c2cc(-c3ccc(N4CCN(C)CC4)nc3)cc3c2c(C)cn3C(C)C)c(=O)[nH]1` (10 µM): the morphology score in assay [1] is 0.171. Besides, the SARS-CoV-2 infection rate in assay [2] was 98% (inactive).
In the same order, the values of `CCCCN(CCCC)CCCOC(=O)c1ccc(N)cc1` [butacaine] (10 µM) are 0.206 and 100% (inactive).
For `O[C@H]1[C@H](O)[C@@H](O)CN2CC[C@H](O)[C@H]12` [castanospermine] (10 µM), in that order: -0.18 and 112% (inactive).
For `COc1ccc(CNC(=O)/C=C/c2ccc3[nH]cc(CCN(C)C)c3c2)cc1` (10 µM), in that order: 0.155 and 88.5% (inactive).
In assay [1], `CC(=O)Nc1nnc(S(N)(=O)=O)s1` [acetazolamide] (10 µM) showed a morphology score of 0.0392. In addition, the SARS-CoV-2 infection rate in assay [2] is 85.5% (inactive).
Compound `Cc1sc2c(c1C)C(c1ccc(Cl)cc1)=N[C@@H](CC(=O)Nc1ccc(O)cc1)c1nnc(C)n1-2` (10 µM) displayed a morphology score in assay [1] of -0.169. Also, in assay [2], the SARS-CoV-2 infection rate was 114% (inactive).
In the same order, the values of `NCCc1cc(O)c(O)cc1O` [oxidopamine] (10 µM) are 0.0957 and 102% (inactive).
In the same order, the values of `Cc1cnc(-c2cnc(NCCNc3ccc(C#N)cn3)nc2-c2ccc(Cl)cc2Cl)[nH]1` (0.833333 µM) are -0.0902 and 108% (inactive).
In the same order, the values of `COc1cc(OC)c(C(=O)CCCCN2CCC3(CC2)NC(=O)NC3=O)cc1NS(=O)(=O)c1ccc(C(F)(F)F)cc1` (10 µM) are 0.222 and 93% (inactive).
`CC(C)OC(=O)[C@H](C)N[P@@](=O)(OC[C@H]1O[C@@H](n2ccc(=O)[nH]c2=O)[C@](C)(F)[C@@H]1O)Oc1ccccc1` (10 µM) showed a morphology score in assay [1] of 0.087. Also, in assay [2], the SARS-CoV-2 infection rate was 108% (inactive).
In the same order, the values of `CC[C@H]1OC(=O)[C@H](C)[C@@H](O[C@H]2C[C@@](C)(OC)[C@@H](O)[C@H](C)O2)[C@H](C)[C@@H](O[C@@H]2O[C@H](C)C[C@H](N(C)C)[C@H]2O)[C@](C)(OC)C[C@@H](C)C(=O)[C@H](C)[C@@H](O)[C@]1(C)O` [clarithromycin] (10 µM) are -0.0778 and 109% (inactive).
For `CC(C)c1cccc2c(-c3ccccc3)cc(-c3ccc(-c4ccc(C(=O)O)cc4)[nH]3)nc12` (10 µM), in that order: 0.104 and 87.5% (inactive).
For `O=C(Cn1ccnc1[N+](=O)[O-])NCCO` [etanidazole] (10 µM), in that order: 0.0673 and 94.5% (inactive).
In assay [1], `C[C@@H](CN1CCC(n2c(=O)[nH]c3cc(Cl)ccc32)CC1)NC(=O)c1ccc2ccccc2c1` (10 µM) had a morphology score of 0.46. Further, in assay [2], the SARS-CoV-2 infection rate was 87% (inactive).
For `NNC(=O)CN1C(=O)CN=C(c2ccccc2)c2cc(Br)ccc21` [gidazepam] (10 µM), in that order: 0.101 and 100% (inactive).
For `Nc1ccc(C(=O)Nc2cccc(-c3nc(N4CCOCC4)c4oc5ncccc5c4n3)c2)cn1` (10 µM), in that order: 0.168 and 94.5% (inactive).
`CCOC(=O)COc1ccc2c(=O)cc(-c3ccccc3)oc2c1` [efloxate] (10 µM) registered a morphology score in assay [1] of 0.19. For the same compound, the SARS-CoV-2 infection rate in assay [2] is 96.5% (inactive).
In the same order, the values of `CC[C@H](NC(=O)c1c(O)c(-c2ccccc2)nc2ccccc12)c1ccccc1` [talnetant] (10 µM) are -0.0287 and 117% (inactive).
As for `CC(=O)N1CCN(c2ccc(OC[C@@H]3CO[C@@](Cn4ccnc4)(c4ccc(Cl)cc4Cl)O3)cc2)CC1` (racemic) [ketoconazole] (10 µM), the morphology score in assay [1] was 0.0784. Also, the SARS-CoV-2 infection rate in assay [2] is 108% (inactive).
For `CN1C/C=C/CCOc2cccc(c2)-c2ccnc(n2)Nc2cccc(c2)C1` (10 µM), in that order: -0.0856 and 104% (inactive).
In assay [1], `CN(C)CCCO[C@@H]1[C@H]2OC(C)(C)O[C@H]2O[C@@H]1[C@H](O)CO` [amiprilose] (10 µM) displayed a morphology score of -0.0292. Moreover, the SARS-CoV-2 infection rate in assay [2] was 104% (inactive).
In the same order, the values of `CC(=O)N[C@H]1[C@H]([C@H](O)[C@H](O)CO)OC(C(=O)O)=C[C@@H]1NC(=N)N` [zanamivir] (10 µM) are 0.113 and 108% (inactive).
In the same order, the values of `c1ccc2sc(N3CCN(Cc4ccc5c(c4)OCO5)CC3)nc2c1` [2-[1-(4-piperonyl)piperazinyl]benzothiazole] (10 µM) are 0.00324 and 102% (inactive).
In turn, `Cc1c(NC(=O)c2cc3c(s2)CCCC3)cccc1-c1cn(C)c(=O)c(Nc2ccc(C3C(=O)N(C)CCN3C)cc2)n1` (stereo in doubt) (10 µM) gave a morphology score in assay [1] of 0.45. In addition, the SARS-CoV-2 infection rate in assay [2] was 69% (inactive).
For `CC(=O)N(C)c1cc(-c2ccnc3c(C(=O)c4cccs4)cnn23)ccc1F` [lorediplon] (10 µM), in that order: -0.126 and 112% (inactive).
For `O=C(NCCN1CCN(c2ncccn2)CC1)C12CC3CC(CC(C3)C1)C2` [adatanserin] (10 µM), in that order: 0.159 and 109% (inactive).
For `CCOc1ccc2nc3cc(N)ccc3c(N)c2c1` [ethacridine-lactate-monohydrate] (10 µM), in that order: 0.0887 and 95.5% (inactive).
For the compound `COc1ccc2c(c1)C(=O)N(CCc1ccc(S(=O)(=O)NC(=O)NC3CCCCC3)cc1)C(=O)C2(C)C` [gliquidone] (10 µM), the morphology score in assay [1] is 0.283. Besides, the SARS-CoV-2 infection rate in assay [2] was 98.5% (inactive).
As for `NS(=O)(=O)c1cc2c(cc1Cl)N=CNS2(=O)=O` [chlorothiazide] (10 µM), in assay [1], the morphology score was -0.179. Also, the SARS-CoV-2 infection rate in assay [2] is 106% (inactive).
For `O=C(Nc1ccc(Cl)cc1)Nc1ccc(Cl)c(Cl)c1` [triclocarban] (10 µM), in that order: 0.0739 and 98.5% (inactive).
In the same order, the values of `O=C(O)C(=O)O.[NH-][C@@H]1CCCC[C@H]1[NH-].[Pt+2]` [oxaliplatin] (10 µM) are -0.0885 and 112% (inactive).
Regarding `Oc1cccc(Nc2ccc(Nc3cccc(O)c3)nn2)c1` [beta-amyloid-synthesis-inhibitor] (10 µM), in assay [1], the morphology score was found to be 0.0822. In assay [2], the SARS-CoV-2 infection rate was 104% (inactive).
In the same order, the values of `CNC[C@@H]1CC[C@@H](N)[C@@H](O[C@H]2[C@H](O)[C@@H](O[C@H]3OC[C@](C)(O)[C@H](NC)[C@H]3O)[C@H](N)C[C@@H]2N)O1` [micronomicin] (10 µM) are 0.0697 and 96% (inactive).
For `CC(C)[C@@H](CN1CC[C@@](C)(c2cccc(O)c2)[C@@H](C)C1)NC(=O)[C@H]1Cc2ccc(O)cc2CN1` (10 µM), in that order: -0.0336 and 99.5% (inactive).
`NCc1ccc(S(N)(=O)=O)cc1` [mafenide] (10 µM) gave a morphology score in assay [1] of 0.136. The SARS-CoV-2 infection rate in assay [2] is 91% (inactive).
For `NC[C@@H](O)CC(=O)O` [aminohydroxybutyric-acid] (10 µM), in that order: 0.226 and 92% (inactive).
In assay [1], `C#CCN(C)[C@H](C)Cc1ccccc1` [selegiline] (10 µM) registered a morphology score of 0.0406. The SARS-CoV-2 infection rate in assay [2] was 105% (inactive).
For `C[C@H](N)C(=O)N[C@@H](CCC(N)=O)C(=O)O` [dipeptamin] (10 µM), in that order: 0.00346 and 102% (inactive).
For `O=C(O)Cc1ccc(CCNS(=O)(=O)c2ccc(Cl)cc2)cc1` [daltroban] (10 µM), in that order: 0.136 and 97.5% (inactive).
In the same order, the values of `O=C(Nc1cccc2cccnc12)c1ccc(N2C(=O)[C@@H]3[C@H](C2=O)[C@H]2C=C[C@@H]3C2)cc1` (10 µM) are 0.00174 and 102% (inactive).
In turn, `Nc1nc(NC[C@H]2CC[C@H](CNS(=O)(=O)c3cccc4ccccc34)CC2)nc2ccccc12` (0.833333 µM) had a morphology score in assay [1] of -0.0427. Moreover, in assay [2], the SARS-CoV-2 infection rate is 93.5% (inactive).
In the same order, the values of `CC(COc1ccccc1Cc1ccccc1)N1CCCCC1` (stereo unspecified) [benproperine] (10 µM) are 0.214 and 79% (inactive).
For `Nc1nc2c(ccc3ccccc32)s1` (10 µM), in that order: -0.0747 and 102% (inactive).
For `OC[C@H]1O[C@@H](O[C@@H]2[C@H](O)[C@@H](O)[C@H](O[C@H]3[C@H](O)[C@@H](O)C(O)O[C@@H]3CO)O[C@@H]2CO)[C@H](O)[C@@H](O)[C@H]1O` (stereo partly specified) [4-galactosyllactose] (10 µM), in that order: -0.0673 and 114% (inactive).
With `NC(=O)c1ccc(-c2nc(-c3ccccn3)c(-c3ccc4c(c3)OCO4)[nH]2)cc1` (10 µM), the morphology score in assay [1] is -0.124. In addition, in assay [2], the SARS-CoV-2 infection rate was 109% (inactive).
For `Cc1cccc(Cc2c[nH]cn2)c1C` [detomidine] (10 µM), in that order: -0.193 and 116% (inactive).
For `COC(=O)C1=C(C)NC(C)=C(C(=O)OC/C=C/c2ccccc2)C1c1cccc([N+](=O)[O-])c1` (stereo unspecified) [pranidipine] (10 µM), in that order: -0.0636 and 107% (inactive).
In the same order, the values of `C[N+](C)(CCOc1ccccc1)Cc1ccccc1` [bephenium-hydroxynaphthoate] (10 µM) are 0.171 and 94.5% (inactive).
Consider `O=C(O)[C@H]1CC[C@H](c2cc3cccnc3c(-c3cccc(F)c3)n2)CC1` (10 µM), for which the morphology score in assay [1] worked out at 0.315. For the same compound, the SARS-CoV-2 infection rate in assay [2] was 103% (inactive).
